“And” between values parts separate entries of the source, which are not always exact repeats. Identical values can stand only once. Results filed as inconclusive are left out. Where a structure was tested more than once in an assay, its records may differ in their call. The source made the active and inactive calls. Rule for the calls, unless noted: active = hit-call score of the fitted dose curve at least 0.9, where 1 is the maximum; inconclusive = response in the unintended direction; inactive = score below 0.9.
How the values were obtained:
[1] = test system: Thyroperoxidase (TPO), gene 54314; experiment: CCTE_Simmons_AUR_rTPO: CCTE's Amplex UltraRed Assay for Thyroperoxidase (TPO) Inhibition, Simmons Lab (AID 2283662);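 for AC50: potency for loss of signal meaning inhibition of peroxidase activity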
Outline: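 Rat thyroid microsomal TPO + 25 uM AUR in 200 mM K phosphate; cpd 5 nM–87.5 uM [final], 8 conc, 0.5% DMSO; 300 uM H2O2 starts rxn; 37C dark 30 min; endpoint FI 544/590 nm; n=3.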

[2] = CCTE_Simmons_CellTiterGLO_HEK293T: Viability Assessment in CCTE's Assays for Thyroperoxidase (TPO) Inhibition, Simmons Lab (AID 2283665);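 for AC50: cells exposed to compound for 24 h before readout; actives reduce ATP signal below DMSO vehicle meaning cytotoxicity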
Outline: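 Luciferase-coupled ATP content after 24 h exposure gives viability; 8-point series from 5 nM to 87.5 uM final in 0.5% DMSO. Human HEK293T cells, 1% FBS medium, three biological replicates, dichlone positive control.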

[3] = read-out: alkyl and aryl transferase (GSTA2), GSTA2 (gene 2939); experiment: CLD_GSTA2_6hr: CellzDirect (CLD) Gene Expression Assay for alkyl and aryl transferase (GSTA2) at 6 hours (AID 2283666)
Outline: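 GSTA2 transcript induction at 6 h, quantified by nuclease protection (qNPA) with chemiluminescent detection, in human liver primary hepatocytes exposed to several compound concentrations with 0.2% DMSO as baseline; phase-contrast morphology annotated apparent cytotoxicity.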

[4] = Tanguay_ZF_120hpf_TR_legacy: (Legacy) Oregon State University Tanguay Lab 120 Hour Post-fertilization zebrafish Assay for Touch Response (AID 2283667)
Outline: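 Binary touch-response call at 120 hpf, analysed as gain of signal versus DMSO baseline. Wild-type 5D larvae, static exposure at 28C, 0.64% DMSO final; 5uM trimethyltin chloride as positive control.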

[5] = read-out: glucuronosyltransferase (UGT1A1), UGT1A1 (gene 54658); experiment: CLD_UGT1A1_6hr: CellzDirect (CLD) Gene Expression Assay for glucuronosyltransferase (UGT1A1) at 6 hours (AID 2283672)
Outline: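 UGT1A1 mRNA induction, read by quantitative nuclease protection assay, 6 h after dosing primary human hepatocytes (two donors, 0.2% DMSO vehicle). Gain of signal fitted relative to vehicle.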

[6] = read-out: xenobiotic metabolism (CYP1A1), CYP1A1 (gene 1543); experiment: CLD_CYP1A1_24hr: CellzDirect (CLD) Gene Expression Assay for xenobiotic metabolism (CYP1A1) at 24 hours (AID 2283673);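 note: CYP1A1 mRNA level by quantitative nuclease protection with chemiluminescence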
Outline: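 Transcript levels were read at 24 h by qNPA chemiluminescence in human liver primary cells. Cells got daily fresh dosing at multiple concentrations (vehicle 0.2% DMSO). Induction fitted upward against DMSO; phase-contrast cytotoxicity annotated.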

[7] = read-out: sulfotransferase (SULT2A), SULT2A1 (gene 6822); experiment: CLD_SULT2A_6hr: CellzDirect (CLD) Gene Expression Assay for sulfotransferase (SULT2A) at 6 hours (AID 2283669);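 note: hits raise transcript level above the DMSO vehicle baseline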
Outline: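 Measured 6 h after dosing, SULT2A1 mRNA in human hepatocyte lysates was quantified by S1 nuclease protection with chemiluminescent detection. Increases fitted against 0.2% DMSO vehicle baseline; phase-contrast cytotoxicity recorded yes/no.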

[8] = read-out: Cytochrome P450 (CYP24A1_1), CYP24A1 (gene 1591); experiment: LTEA_HepaRG_CYP24A1_1: Life Technologies and Expression Analysis (LTEA) Assay for Cytochrome P450 (CYP24A1_1) using HepaRG (AID 2283671; active = hit-call score of the fitted dose curve at least 0.9, where 1 is the maximum; inactive = score below 0.9); settings: mRNA level, 48 h; actives raise or lower the signal
Outline: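 Readout is CYP24A1 transcript level by qRT-PCR, normalized to three housekeeping genes, with gain or loss of signal fitted against 0.5% DMSO. Human HepaRG cells received compound for 48 h at up to 100 uM.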

[9] = CLD_ACTIN_24hr: CellzDirect (CLD) Gene Expression Assay for Baseline Control (Actin) at 24 hours (AID 2283670)
Outline: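 This 24 h qNPA (S1 nuclease protection, chemiluminescence) actin transcript readout in cultured human liver primary cells serves as baseline control. Signal is fitted upward relative to 0.2% DMSO; chemicals tested at multiple concentrations across two donor preparations.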

[10] = read-out: xenobiotic metabolism (CYP1A2), CYP1A2 (gene 1544); experiment: CLD_CYP1A2_6hr: CellzDirect (CLD) Gene Expression Assay for xenobiotic metabolism (CYP1A2) at 6 hours (AID 2283663);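 for AC50: potency is for induction meaning a rise in mRNA above DMSO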
Outline: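 mRNA levels quantified by quantitative nuclease protection assay with chemiluminescence, 6 h after dosing human primary hepatocyte cultures (two donors) across several concentrations, vehicle 0.2% DMSO. Induction fitted upward versus DMSO; phase-contrast cytotoxicity annotated.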

CCC(=O)Nc1ccc(Cl)c(Cl)c1
AC50 [1]: 36 µM (active) | outcome [2]: inactive | outcome [3]: inactive | outcome [4]: inactive | outcome [5]: inactive | AC50 [6]: 5.72 µM (active)

CSc1nc(NC(C)C)nc(NC(C)C)n1
outcome [3]: inactive | outcome [4]: inactive | outcome [7]: inactive | outcome [8]: inactive | AC50 [6]: 6.14 µM (active)

CC(COc1ccc(Oc2ccccc2)cc1)Oc1ccccn1 (centres undefined)
outcome [3]: inactive | outcome [4]: inactive | outcome [7]: inactive | outcome [8]: inactive | outcome [6]: inactive

N#CSCSC#N
AC50 [1]: 2.75 µM (active) | AC50 [2]: 9.47 µM (active) | outcome [3]: inactive | outcome [9]: inactive | outcome [5]: inactive | outcome [6]: inactive

S=C1NCCN1
AC50 [1]: 6.05 µM (active) | outcome [2]: inactive | outcome [3]: inactive | outcome [4]: inactive | outcome [9]: inactive

COP(=O)(NC(C)=O)SC (centres undefined)
AC50 [1]: 31.8 µM (active) | outcome [2]: inactive | outcome [4]: inactive | outcome [9]: inactive

CN1COCN(Cc2cnc(Cl)s2)C1=N[N+](=O)[O-]
outcome [10]: inactive | outcome [3]: inactive | outcome [9]: inactive | outcome [5]: inactive | outcome [6]: inactive

CCOP(=S)(OCC)Oc1ccc([N+](=O)[O-])cc1
AC50 [1]: 15.5 µM (active) | AC50 [10]: 2.19 µM (active) | outcome [2]: inactive | outcome [3]: inactive | AC50 [6]: 5.99 µM (active)

CCOP(=O)(NC(C)C)Oc1ccc(SC)c(C)c1 (centres undefined)
outcome [1]: inactive | AC50 [10]: 4.22 µM (active) | outcome [3]: inactive | outcome [4]: inactive | outcome [5]: inactive | AC50 [6]: 20 µM (active)

CC(C)=CC1C(C(=O)OCN2C(=O)C3=C(CCCC3)C2=O)C1(C)C (centres undefined)
outcome [10]: inactive | outcome [3]: inactive | outcome [4]: inactive | outcome [6]: inactive

CC1(C(=O)Nc2ccc(O)c(Cl)c2Cl)CCCCC1
outcome [1]: inactive | AC50 [2]: 82.2 µM (active) | outcome [3]: inactive | outcome [4]: inactive | outcome [9]: inactive | outcome [8]: inactive

CN(C)[C@@H]1C(=O)C(C(N)=O)=C(O)[C@@]2(O)C(=O)C3=C(O)c4c(O)cccc4[C@@](C)(O)[C@H]3[C@H](O)[C@@H]12
AC50 [1]: 17.5 µM (active) and 10.5 µM (active) and 15.5 µM (active) | AC50 [2]: 5.47 µM (active) and 53.8 µM (active) | outcome [2]: inactive | outcome [3]: inactive | outcome [4]: inactive | outcome [9]: inactive | outcome [5]: inactive

C#CCC1=C(C)C(OC(=O)C2C(C=C(C)C)C2(C)C)CC1=O (centres undefined)
AC50 [1]: 40.2 µM (active) | outcome [3]: inactive | outcome [4]: inactive | outcome [7]: inactive | outcome [5]: inactive | AC50 [6]: 20 µM (active)

CCOP(=O)(SC(C)CC)N1CCSC1=O (centres undefined)
AC50 [1]: 43.8 µM (active) | outcome [2]: inactive | outcome [4]: inactive | outcome [6]: inactive

COP(=O)(OC)SCn1c(=O)oc2cc(Cl)cnc21
AC50 [1]: 7.84 µM (active) | outcome [2]: inactive | outcome [3]: inactive | outcome [4]: inactive | outcome [6]: inactive

Nc1c(Cl)cc([N+](=O)[O-])cc1Cl
outcome [10]: inactive | AC50 [4]: 38.8 µM (active) | AC50 [6]: 9.35 µM (active)

CSC1=N[C@@](C)(c2ccccc2)C(=O)N1Nc1ccccc1
AC50 [1]: 25.7 µM (active) | outcome [2]: inactive | outcome [3]: inactive | outcome [4]: inactive | outcome [9]: inactive | outcome [5]: inactive | AC50 [6]: 3 µM (active)

CCOP(=S)(OCC)Oc1ccc2c(C)c(Cl)c(=O)oc2c1
AC50 [1]: 38.5 µM (active) | outcome [2]: inactive | outcome [3]: inactive | outcome [4]: inactive | outcome [9]: inactive | outcome [8]: inactive | AC50 [6]: 1.89 µM (active)

CCCCN(CC)c1c([N+](=O)[O-])cc(C(F)(F)F)cc1[N+](=O)[O-]
outcome [3]: inactive | outcome [4]: inactive | outcome [7]: inactive | outcome [8]: inactive | AC50 [6]: 8.49 µM (active)

CCOP(=S)(Oc1cnc(C(C)(C)C)nc1)OC(C)C (centres undefined)
AC50 [1]: 36.2 µM (active) | AC50 [2]: 31.4 µM (active) | outcome [3]: inactive | outcome [4]: inactive | outcome [8]: inactive | outcome [5]: inactive | AC50 [6]: 7.48 µM (active)

C=C(C)[C@H]1Cc2c(ccc3c2O[C@@H]2COc4cc(OC)c(OC)cc4[C@@H]2C3=O)O1
AC50 [1]: 26.5 µM (active) | outcome [2]: inactive | outcome [3]: inactive | outcome [4]: inactive | AC50 [6]: 3.38 µM (active)

CC(C)N(C(=O)SCC(Cl)=C(Cl)Cl)C(C)C
outcome [3]: inactive | outcome [4]: inactive | outcome [7]: inactive | outcome [6]: inactive

CCOP(=S)(OCC)OC(Cl)C(Cl)(Cl)Cl (centres undefined)
AC50 [1]: 3.97 µM (active) | AC50 [2]: 64.7 µM (active) | AC50 [6]: 4.46 µM (active)

CCCSP(=O)(OCC)SCCC
AC50 [1]: 19.4 µM (active) | outcome [2]: inactive | AC50 [6]: 2.42 µM (active)

CCOC(=O)CC(SP(=O)(OC)OC)C(=O)OCC (centres undefined)
AC50 [1]: 29.2 µM (active) | outcome [2]: inactive | outcome [4]: inactive | outcome [8]: inactive | outcome [5]: inactive | AC50 [6]: 5.29 µM (active)

CCC(=NOC/C=C/Cl)C1=C(O)CC(C2CCOCC2)CC1=O (centres undefined)
outcome [1]: inactive | outcome [10]: inactive | outcome [2]: inactive | outcome [3]: inactive | outcome [9]: inactive

C[N+]1(C)CCCCC1
outcome [10]: inactive | outcome [3]: inactive | outcome [4]: inactive | outcome [9]: inactive

CCCOCC(=Nc1ccc(Cl)cc1C(F)(F)F)n1ccnc1
outcome [1]: inactive | AC50 [2]: 21.3 µM (active) | outcome [3]: inactive | outcome [4]: inactive | AC50 [6]: 2.36 µM (active)

CCOP(=S)(OCC)Oc1cc(C)nc(C(C)C)n1
AC50 [1]: 14.4 µM (active) | AC50 [2]: 83.2 µM (active) | outcome [3]: inactive | outcome [4]: inactive | outcome [5]: inactive | AC50 [6]: 6.62 µM (active)
